About 83,000 compounds went through this panel and 20% of them were active in at least one assay; those are over-represented in the sample as a whole.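 Single-concentration screen, 48 h exposure, 96-well plates. Endpoint: percent growth. Below 10 = active.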 Active and inactive are the calls of the source.
tested on: NCI-H460 lung; experiment: NCI-60 one-dose screen, 48 h (100 = growth as untreated, 0 = no growth, -100 = all killed); settings: 10 µM unless noted

Compound	growth
O=[N+]([O-])c1cccc2cc(S(=O)(=O)O)ccc12	110% (inactive)
COc1ccc(SC2c3ccc(O)cc3Oc3nc(N)c(C#N)c(N)c32)cc1 (stereo not drawn)	79.3% (inactive)
Nc1nccc2c1ccn2-c1cccc(NC(=O)c2ccc(N3CCOCC3)c(C(F)(F)F)c2)c1	1.28% (active)
COc1ccc(OC)c(NCC(=O)n2nc(/C=C\c3ccc(O)c(OC)c3)cc2/C=C\c2ccc(O)c(OC)c2)c1	8.27% (active)
O=C(Nc1ccc(-n2cc(-c3ccncc3)c(-c3ccc(O)c(Cl)c3)n2)cc1)c1cc(C(F)(F)F)cc(C(F)(F)F)c1	45% (inactive)
CC(C)(C)OC(=O)N1CCN(CCn2cc(C(F)(F)F)c3c(Cl)ncnc32)CC1	59.3% (inactive)
COc1cc([C@@H]2c3cc4c(cc3C(OC3O[C@@H]5COC(C)O[C@H]5[C@H](O)[C@H]3O)C3COC(=O)[C@@H]32)OCO4)cc(OC)c1O (stereo partly drawn)	7.32% (active)
CNCCCOc1c(Br)cc(CCNC(=O)/C(Cc2cc(Br)c(OC)c(Br)c2)=N/O)cc1Br	-44.7% (active)
CCCCCCCCN(CCCCCCCC)CC(O)c1cc(-c2ccccc2)nc2ccc(OC)cc12 (stereo not drawn)	98.9% (inactive)
CC(C)(C)NC(C1=CC(C)(C)c2ccccc2C1=O)c1ccccc1 (stereo not drawn)	-49.2% (active)
CCOC(=O)C1CSC(C)(C(=O)OCC)N1 (stereo not drawn)	106% (inactive)
COc1ccc(-c2coc3c(CO)c(O)ccc3c2=O)cc1	32.7% (inactive)
O=C(Cn1c2ccccc2c2ccncc21)N/N=C/c1c[nH]c2ccccc12	1.47% (active)
CCCCC(=O)Nc1nc2ccc(SCCC)cc2s1	32% (inactive)
O=C(COc1ccc(Cl)cc1Cl)N1N=C(c2ccc(Cl)cc2Cl)CC1(O)c1cc(F)c(Cl)cc1Cl (stereo not drawn)	107% (inactive)
Nc1nccc2c1ccn2-c1ccc(NC(=O)Nc2cccc(C(F)(F)F)c2)cc1	90.8% (inactive)
COc1ccc(CNc2nc3ccccc3c3c(=O)c4ccccc4sc23)cc1OC	63.3% (inactive)
O=C1CCC(=O)N1C1CCCCC1	104% (inactive)
Nc1ccc(S(=O)(=O)Nc2ccnn2-c2ccccc2)cc1	108% (inactive)
COc1ccc(C2=NN(C(=O)COc3ccc(Cl)cc3)C(O)(c3cc(F)c(Cl)cc3Cl)C2)cc1OC (stereo not drawn)	32.9% (inactive)

Compound	growth
NCC(=O)NS(=O)(=O)OC[C@H]1O[C@@H](n2cnc3c(N)ncnc32)[C@H](O)[C@@H]1O	3.35% (active)
CCCC(=O)Oc1ccc(/C(=C(\C)c2ccc(Cl)cc2)c2ccc(OCCN(CC)CC)cc2)cc1	-83.9% (active)
O=C(NCCNc1nccc(-c2c(-c3cccc(O)c3)nc3sccn23)n1)c1ccc(N2CCOCC2)c(C(F)(F)F)c1	66.9% (inactive)
C#C[C@@]1(O)[C@@H](CO)O[C@@H](n2cc(Br)c3c(Cl)ccnc32)[C@@H]1O	45% (inactive)
CN(C)c1ccc(/C=N/N=C(N)N)cc1	83.2% (inactive)
C=C1c2c(Cl)ccc(O)c2C(O)=C2C(=O)[C@]3(O)C(O)=C(C(N)=O)C(=O)[C@@H](N(C)C)[C@@H]3[C@@H](O)[C@H]12	4.63% (active)
O=C(Nc1ccccc1Cl)c1c[nH]c(=O)c(-c2ccc(N3CCCOC4(CC4)C3)cc2)c1	63.8% (inactive)
Cc1ccc2oc(=O)cc(C3C(C#N)=C(N)Oc4c3ccc3ccccc43)c2c1 (stereo not drawn)	84.1% (inactive)
COc1ccc2c(-c3ccc(F)cc3)c(C#N)c(=NC(C)=O)oc2c1	23.3% (inactive)
O=C(Nc1ccc(-n2ccc3c(NC(=O)c4ccccc4)ncnc32)cc1)c1cccc(C(F)(F)F)c1	10.2% (inactive)
C=C1C(=O)O[C@H]2[C@H]1CC/C(COC(=O)n1ccnc1C)=C\CC[C@@]1(C)O[C@@H]21	105% (inactive)
CCn1cc(C(=O)O)c(=O)c2cc(F)c(N3CCN(CC(=O)Nc4ccc(C(C)=O)cc4)CC3)cc21	107% (inactive)
COc1ccc(Cl)cc1NC(=O)c1cc2c([nH]1)-c1nc(NC(=O)C(C)(C)C)sc1CC2	18.3% (inactive)
COc1ccccc1P(c1ccccc1OC)c1ccccc1OC	94.8% (inactive)
Nc1nc(=S)ss1	110% (inactive)
CCCOC(=O)c1ccc([N+](=O)[O-])o1	91.4% (inactive)
O=C(CSc1nnc(-c2ccc(Cl)cc2)o1)Nc1ccc(C(=O)/C=C/c2ccccc2)cc1	97.7% (inactive)
Cc1ccc(NC(=O)CN2CCOCC2)cc1Cl	100% (inactive)
CCCCCC/C=N/Nc1ccc([N+](=O)[O-])cn1	112% (inactive)

tested on: HOP-92 NSCLC; experiment: as above; settings: 10 µM unless noted

Compound	growth
O=[N+]([O-])c1cccc2cc(S(=O)(=O)O)ccc12	85% (inactive)
COc1ccc(SC2c3ccc(O)cc3Oc3nc(N)c(C#N)c(N)c32)cc1 (stereo not drawn)	112% (inactive)
Nc1nccc2c1ccn2-c1cccc(NC(=O)c2ccc(N3CCOCC3)c(C(F)(F)F)c2)c1	-6.29% (active)
COc1ccc(OC)c(NCC(=O)n2nc(/C=C\c3ccc(O)c(OC)c3)cc2/C=C\c2ccc(O)c(OC)c2)c1	34.5% (inactive)
O=C(Nc1ccc(-n2cc(-c3ccncc3)c(-c3ccc(O)c(Cl)c3)n2)cc1)c1cc(C(F)(F)F)cc(C(F)(F)F)c1	6.71% (active)
CC(C)(C)OC(=O)N1CCN(CCn2cc(C(F)(F)F)c3c(Cl)ncnc32)CC1	-23.1% (active)
COc1cc([C@@H]2c3cc4c(cc3C(OC3O[C@@H]5COC(C)O[C@H]5[C@H](O)[C@H]3O)C3COC(=O)[C@@H]32)OCO4)cc(OC)c1O (stereo partly drawn)	63.5% (inactive)
CNCCCOc1c(Br)cc(CCNC(=O)/C(Cc2cc(Br)c(OC)c(Br)c2)=N/O)cc1Br	-6.24% (active)
CCCCCCCCN(CCCCCCCC)CC(O)c1cc(-c2ccccc2)nc2ccc(OC)cc12 (stereo not drawn)	70.1% (inactive)
CC(C)(C)NC(C1=CC(C)(C)c2ccccc2C1=O)c1ccccc1 (stereo not drawn)	-50.8% (active)
CCOC(=O)C1CSC(C)(C(=O)OCC)N1 (stereo not drawn)	84.7% (inactive)
COc1ccc(-c2coc3c(CO)c(O)ccc3c2=O)cc1	55.8% (inactive)
O=C(Cn1c2ccccc2c2ccncc21)N/N=C/c1c[nH]c2ccccc12	61.2% (inactive)
CCCCC(=O)Nc1nc2ccc(SCCC)cc2s1	20.8% (inactive)
O=C(COc1ccc(Cl)cc1Cl)N1N=C(c2ccc(Cl)cc2Cl)CC1(O)c1cc(F)c(Cl)cc1Cl (stereo not drawn)	84.5% (inactive)
Nc1nccc2c1ccn2-c1ccc(NC(=O)Nc2cccc(C(F)(F)F)c2)cc1	57.4% (inactive)
COc1ccc(CNc2nc3ccccc3c3c(=O)c4ccccc4sc23)cc1OC	42.8% (inactive)
O=C1CCC(=O)N1C1CCCCC1	102% (inactive)
Nc1ccc(S(=O)(=O)Nc2ccnn2-c2ccccc2)cc1	97.9% (inactive)
COc1ccc(C2=NN(C(=O)COc3ccc(Cl)cc3)C(O)(c3cc(F)c(Cl)cc3Cl)C2)cc1OC (stereo not drawn)	-44.8% (active)

Compound	growth
NCC(=O)NS(=O)(=O)OC[C@H]1O[C@@H](n2cnc3c(N)ncnc32)[C@H](O)[C@@H]1O	17.3% (inactive)
CCCC(=O)Oc1ccc(/C(=C(\C)c2ccc(Cl)cc2)c2ccc(OCCN(CC)CC)cc2)cc1	-13.1% (active)
O=C(NCCNc1nccc(-c2c(-c3cccc(O)c3)nc3sccn23)n1)c1ccc(N2CCOCC2)c(C(F)(F)F)c1	38.9% (inactive)
C#C[C@@]1(O)[C@@H](CO)O[C@@H](n2cc(Br)c3c(Cl)ccnc32)[C@@H]1O	-60.5% (active)
CN(C)c1ccc(/C=N/N=C(N)N)cc1	73.6% (inactive)
C=C1c2c(Cl)ccc(O)c2C(O)=C2C(=O)[C@]3(O)C(O)=C(C(N)=O)C(=O)[C@@H](N(C)C)[C@@H]3[C@@H](O)[C@H]12	-37.3% (active)
O=C(Nc1ccccc1Cl)c1c[nH]c(=O)c(-c2ccc(N3CCCOC4(CC4)C3)cc2)c1	70.4% (inactive)
Cc1ccc2oc(=O)cc(C3C(C#N)=C(N)Oc4c3ccc3ccccc43)c2c1 (stereo not drawn)	87.3% (inactive)
COc1ccc2c(-c3ccc(F)cc3)c(C#N)c(=NC(C)=O)oc2c1	70.6% (inactive)
O=C(Nc1ccc(-n2ccc3c(NC(=O)c4ccccc4)ncnc32)cc1)c1cccc(C(F)(F)F)c1	81.2% (inactive)
C=C1C(=O)O[C@H]2[C@H]1CC/C(COC(=O)n1ccnc1C)=C\CC[C@@]1(C)O[C@@H]21	106% (inactive)
CCn1cc(C(=O)O)c(=O)c2cc(F)c(N3CCN(CC(=O)Nc4ccc(C(C)=O)cc4)CC3)cc21	92.8% (inactive)
COc1ccc(Cl)cc1NC(=O)c1cc2c([nH]1)-c1nc(NC(=O)C(C)(C)C)sc1CC2	51.4% (inactive)
COc1ccccc1P(c1ccccc1OC)c1ccccc1OC	70% (inactive)
Nc1nc(=S)ss1	98.7% (inactive)
CCCOC(=O)c1ccc([N+](=O)[O-])o1	109% (inactive)
O=C(CSc1nnc(-c2ccc(Cl)cc2)o1)Nc1ccc(C(=O)/C=C/c2ccccc2)cc1	106% (inactive)
Cc1ccc(NC(=O)CN2CCOCC2)cc1Cl	80.8% (inactive)
CCCCCC/C=N/Nc1ccc([N+](=O)[O-])cn1	104% (inactive)

Reference: PubChem BioAssay (NCI)
